Pf Dd2 growth: Plasmodium falciparum Dd2 growth inhibition; P. falciparum Dd2 growth, SYBR Green, 72 h; Potency, µM (series often up to 28.9 µM), actives largely listed as inhibitors; 120,000 tested, 4.3% active; AID 1347417; active means well fitted inhibition curve with a large enough effect; further: nearly all actives have a fitted effect of over 65% in size
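Readout: SYBR Green fluorescence, 485 nm excitation, 535 nm emission, after ~16 h lysis at 37C. Before that, Dd2-infected red cells (2.5% hematocrit) grew 72 h with compound, 29 uM top final concentration.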
Numbers stand for hits; 0 = inactive; ! = not confirmed by another sample; [ ] = another dose, or the depositor's remark. Shown is part of a subset that was picked to be rich in hits.

SMILES	Pf Dd2 growth
CCCN(C)C(=O)c1c(-c2ccccc2)noc1[C@H](C)O	0
O=C1CC2CCN(Cc3cccc(C(F)(F)F)c3)CC2CCN1 (stereo unspecified)	0
CN(CCCc1nccn1C)C(=O)[C@H]1CNC[C@H](C(=O)N2CCOCC2)C1	0
COc1cccc(NS(=O)(=O)c2ccc3[nH]c4c(c3c2)CCCCCC4)c1	0
COc1cccc(C(=O)N(C)Cc2ccc(-c3ccccc3)cc2)c1	0
O=C(Cn1c(=O)n(-c2ccccc2)c(=O)c2ccc(C(=O)NCc3ccc4c(c3)OCO4)cc21)Nc1ccc(Br)cc1F	8.9µM
Cc1nc2c(NS(=O)(=O)c3ccc(Cl)cc3)cccn2n1	0
CCCC(=O)N1CCC(Oc2cnc3c(ccn3-c3cncnc3)c2)CC1	0
COc1cccc(CNC(=O)CN2CCCN(Cc3ccccc3)S2(=O)=O)c1	0
COc1ccc([C@H]2C[C@@H](O)[C@@H](O)[C@@H]2NCc2cnc3ccccc3c2)cc1	0
O=C1Cc2c(-c3cccc4ccccc34)n[nH]c2CN1Cc1ccccn1	0
CCOc1ccccc1CN1CCCN(Cc2ccncc2)C(c2ccccc2)CC(=O)NCC1 (stereo unspecified)	1.3µM
Fc1ccccc1CN1CCNc2cnc(Oc3ccccc3)cc2C1	0
COc1ccc(CCNC(=O)CN2C(=O)NC(c3ccc(Cl)cc3)C3=C2COC3=O)cc1OC (stereo unspecified)	0
Cn1nccc1C(=O)N1CC(CNC(=O)c2ccccc2)C2(C1)CN(c1ccccc1)C2 (stereo unspecified)	13µM
COc1cc2c(cc1OCc1ccccc1)NC(=O)C21CCN(C(C)=O)CC1	0
Cc1noc(C)c1C(=O)N1Cc2ccccc2CC2(CCN(CC3CCNCC3)CC2)C1	0
CCOc1ccc(-c2cccc3c2CCNC3)cc1C(N)=O	0
O=C(Nc1ccccc1)N1CCC2(CCCCO2)CC1	0
COc1ccccc1CC(=O)N[C@@H]1CN(C2CCOCC2)C[C@H]1CN(C)C	0
CC1=C(C(=O)OCC2CCCCC2)C(c2cccc(Cl)c2Cl)CC(=O)N1 (stereo unspecified)	0
CN1C[C@H](NC2CCC2)CCC[C@@H](C(=O)NC2CCOCC2)CC1=O	0
COC(=O)c1ccc(NC(=O)c2c(NCc3ccc(OC)c(OC)c3)sc3c2CCCC3)cc1	11µM
c1ccc(CN2CCC(Nc3ncncn3)C2)cc1 (stereo unspecified)	0
O=Cc1ccccc1Oc1ccc(F)c(Cl)c1	0
SMILES	Pf Dd2 growth
O=C(NC1CCc2n[nH]c(=O)n2CC1)c1ccc2nc[nH]c2c1 (stereo unspecified)	0
COc1ccc(-c2noc(N3CCC(C(=O)N(C)c4cc(Cl)ccc4OC)CC3)n2)cc1	10µM
COc1cc2c(cc1OCc1ccccc1)N(C(=O)c1ccccc1OC)CC21CCN(C)CC1	4µM
CC1=C(C(=O)OCc2ccccc2)C(c2cccc(Cl)c2Cl)CC(=O)N1 (stereo unspecified)	0
Cc1cc(C)n(-c2nnc(Nc3cc(Cl)ccc3C)c3ccccc23)n1	0
COCCn1c(C)cc(C(=O)N2[C@H]3CC[C@@H]2c2cnc(-c4ccc(F)cc4)nc2C3)c1C	11µM
COCCn1c(COc2ccc3c(c2)ncn3C)nnc1C1CC(N)C1 (stereo unspecified)	0
CN1CCC(C(=O)N2Cc3ccccc3CC3(CCN(C)C3)C2)CC1 (stereo unspecified)	0
O=C(c1cccc(Cl)c1)N1CCC2(CC1)OCC(C(=O)N1CCCC1)N2C(=O)c1cccc(F)c1 (stereo unspecified)	0
O=[S+]1([O-])NCC2(CCCN(Cc3ccc(F)cc3)C2)Oc2ncccc21 (stereo unspecified)	0
Cc1ccc(C(=O)Nc2c(C)nc3ccccn3c2=O)cc1	0
COCCN(C)C[C@H]1C[C@H](CO)CN(C(=O)c2cc(Cl)cc(OC)c2)C1	0
Cc1ccc(CN2C(=O)NC3(CCN(C(=O)c4ccsc4)CC3)C2=O)cc1	0
CCC(CC)C(=O)NC[C@@H]1C=C(C)[C@H](Cc2nc3ccccc3n2C)C[C@H]1C(C)C	11.2µM
COc1ccc(CN2CC[C@@H]3CN(S(C)(=O)=O)[C@@H]3C2)cc1C	0
CSc1cccc(NC(=O)Cn2c(N3CCc4ccccc4C3)nc(C)cc2=O)c1	0
CN(Cc1ccccc1CN1CCCC1)C(=O)C1CC2(CCNCC2)CN1C (stereo unspecified)	0
Cc1cc(F)ccc1OC1CN([S+](=O)([O-])c2ccccc2)C1	0
O=C(Cn1cccc1-c1nc(-c2ccc(F)cc2)no1)Nc1ccccc1F	0
CC1(c2ccccc2)N(Cc2ccccc2F)C(=O)OC12CCN(Cc1ccc(C#N)cc1)CC2 (stereo unspecified)	0
COc1ccccc1CN1CCC2(CC1)OC(=O)N(Cc1csc(C)n1)C2(C)c1ccccc1 (stereo unspecified)	0
COc1cncc(Nc2ncc(-c3cccnc3)c3c2OCC3)c1	0
Cc1ccc(NC(=O)Cn2c(=O)n(Cc3nc(-c4ccccc4)no3)c(=O)c3cc4c(cc32)OCO4)c(C)c1	0
O=C(NCc1ccccc1)c1cc2c(s1)CCN(C(=O)c1ccccc1)C2	0
CC(C)[S+](=O)([O-])N1CC2(CN(Cc3ccc(Cl)cc3)C(=O)O2)C1	0
SMILES	Pf Dd2 growth
O=C1NCCCCCCN(S(=O)(=O)c2cccs2)[C@H]2CCC[C@@H]12	0
O=C1NCC(=O)N2CCN(C3CCN(Cc4ccco4)CC3)CC12 (stereo unspecified)	0
CCOc1ccc(C(CC(=O)O)NC(=O)c2cnc(N(C)C)nc2C)cc1 (stereo unspecified)	0
O=C(c1nnc(COc2ccc(F)c(F)c2)n1-c1ccccc1)N1CCC[C@@H]1c1cccc(F)c1	0
Cn1ccc(C(=O)N2CC(COc3ccccc3)C3(C2)CN(c2ccccc2)C3)n1 (stereo unspecified)	0
CCn1ncc(N2CCCC(CC(=O)NC3CCN(Cc4ccccc4)CC3)C2)cc1=O (stereo unspecified)	0
COc1ccc(C2Nc3ccccc3-c3cc(C)nn32)c(OC)c1 (stereo unspecified)	0
COc1ccc(-c2cc(C(=O)NC3CCNCC3)c3c(C)nn(-c4ccccc4)c3n2)cc1	11µM
COc1ccc(C(=O)N2CCn3c(nn(-c4ccncc4)c3=O)C2)cc1	0
CN1CCC(N[C@@H]2CO[C@H](CNC(=O)CC(C)(C)C)[C@H]2O)CC1	0
c1ccc(Nc2ncc(-c3ccccc3)c3c2OCC3)cc1	22µM
CNC(=O)[C@@H]1CN(C(=O)c2cc(F)ccc2F)C[C@H]1COC	0
O=C(CCC[C@@H]1[C@H]2CCCN3CCC[C@@H](CN1Cc1cccnc1)[C@@H]23)N1CCN(C2CCCC2)CC1	0
COc1ccc(NC(=O)c2c(NCc3cccc(OC)c3)sc3c2CCCC3)cc1	10µM
CCOc1ccccc1NC(=O)NC1CCN(C(=O)N2CC3CC(C2)[C@H]2CCCC(=O)N2C3)CC1 (stereo partly specified)	0
CN(C)C(=O)c1ccc(-c2cccc(-c3ccn(CC4CC4)n3)c2)o1	0
Cn1cccc1C(=O)N[C@H]1C[C@H]2C(=O)Nc3ccc(/C=C/c4ccccc4)cc3C(=O)N2C1	0
O=C(c1cc(=O)[nH]c2cc(F)ccc12)N1CCCC(CCc2ccc(F)cc2)C1 (stereo unspecified)	0
CCOc1ccccc1CN1CCCCCCNC(=O)CC1c1ccccc1 (stereo unspecified)	11µM
O=C(c1ccccn1)N1CCC(c2cc(-c3ccc(F)cc3)n[nH]2)CC1	0[5.79 µM]
